Measured values from PubChem BioAssay (Tox21).
Values joined by “and” are separate entries in the source; they are usually repeats but may differ in a detail not shown here. Identical values can stand only once. Inconclusive results are not listed. Active and inactive are the calls of the source. Calls follow the shape of the dose curve; as a rule, active = well fitted cell-killing curve with a large enough effect in the repeat runs; inconclusive = weak or mixed curves, or effect the other way; inactive = flat fitted curve, though single readings scatter.

experiment: qHTS RealTime-Glo MT Cell Viability Assay in HEK293 cells - 0 hour (AID 1224880); settings: RealTime-Glo luminescence; series mostly up to 76.8 µM; activity change, negative = cytotoxicity: at the top concentration; also: nearly all actives have a fitted effect of over 45% in size; as to activity change, negative = cytotoxicity: top concentration of the series differs between compounds
Procedure, shortened: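 HEK293 cells mixed with RealTime-Glo reagents (NanoLuc plus cell-permeant prosubstrate) at 600 cells/well, preincubated 5 h at 37 C/5% CO2, then given 23 nL compound in DMSO. Nonlytic luminescence from viable cells was read at 0, 8, 16, 24, 32 and 40 h.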
% is scaled to controls: 0 for no effect and ±100 for the full control effect; potency is read from the fitted curve at half-maximal effect.

Structure (SMILES) | activity change, negative = cytotoxicity | Potency
COP(=S)(OC)Oc1nc(Cl)c(Cl)cc1Cl | -11.3% (inactive) | –
[O-][Cl+3]([O-])([O-])O | -13% (inactive) | –
O=Cc1ccccc1 | -3.84% (inactive) | –
N#CC(C#N)=NNc1cccc(Cl)c1 | – | 38.9 µM (active)
CC[C@H](C)[C@H]1O[C@]2(C=C[C@@H]1C)C[C@@H]1C[C@@H](C/C=C(\C)[C@@H](O[C@H]3C[C@H](OC)[C@@H](O[C@H]4C[C@H](OC)[C@@H](NC)[C@H](C)O4)[C@H](C)O3)[C@@H](C)/C=C/C=C3\CO[C@@H]4[C@H](O)C(C)=C[C@@H](C(=O)O1)[C@]34O)O2 | 7% (inactive) | –
Nc1cc(Cl)ccc1Cl | 4.49% (inactive) | –
C1=CCC=C1 | 1.6% (inactive) | –
BrCC(Br)(Br)Br | -0.281% (inactive) | –
O=C1C2(Cl)C3(Cl)C4(Cl)C(Cl)(Cl)C5(Cl)C3(Cl)C1(Cl)C5(Cl)C24Cl (stereo unspecified) | 24.7% (inactive) | –
O=C1C(Cl)=C(Cl)C(=O)C(Cl)=C1Cl | – | 3.08 µM (active) and 9.77 µM (active)
CSC(C)(C)/C=N/O | 0.918% (inactive) | –
NC(=O)C(Cl)Cl | -1.85% (inactive) | –
CN(C)CCc1c[nH]c2ccccc12 | 1.26% (inactive) | –
CCCCn1cc[n+](C)c1 (tested in a mixture with another compound) | -0.384% (inactive) | –
CCC(C)c1cccc(C(C)CC)c1O (stereo unspecified) | 2.53% (inactive) | –
Fc1ccc(C(OCCN2CCN(CCCc3ccccc3)CC2)c2ccc(F)cc2)cc1 | 10.7% [at 35.3 µM] (inactive) | –
CCN(CC)CCN1C(=O)CN=C(c2ccccc2F)c2cc(Cl)ccc21 | 9.4% [at 35.3 µM] (inactive) | –
Nc1ccccc1-c1ccccc1 | 3.52% (inactive) | –

Structure (SMILES) | activity change, negative = cytotoxicity | Potency
O=[N+]([O-])c1cc(C(F)(F)F)c(Cl)c([N+](=O)[O-])c1Nc1ncc(C(F)(F)F)cc1Cl | -16% (inactive) | –
CCCCn1cc[n+](C)c1.[Cl][Fe-]([Cl])([Cl])[Cl] | -0.0068% (inactive) | –
S=C=NCCc1ccccc1 | 0.491% (inactive) | –
Nc1nc(N)nc(Cl)n1 | 3.36% (inactive) | –
Oc1cccc(Cl)c1Cl | -5.02% (inactive) | –
Brc1cccc(-c2ccccc2)c1 | -2.16% (inactive) | –
CCCCCON=O | -7.19% (inactive) | –
CC(=O)C(Cl)C(=O)N(C)C (stereo unspecified) | 8.53% (inactive) | –
COc1ccc2[nH]cc(CCN(C(C)C)C(C)C)c2c1 | 10.1% (inactive) | –
Cc1ccn2nc(S(=O)(=O)Nc3c(F)cccc3F)nc2n1 | 11% (inactive) | –
COC(=O)C(C)N(C(=O)c1ccco1)c1c(C)cccc1C (stereo unspecified) | -0.767% (inactive) | –
CN1CCc2cc(Cl)c(O)cc2[C@H]2c3ccccc3CC[C@@H]21 | -1.06% [at 35.3 µM] (inactive) | –
[C-]1=CC=CC1.[Cl][Zr+2][Cl].c1cc[cH-]c1 | -2.1% (inactive) | –
O=c1c2ccccc2c(=O)c2c1cc(Cl)c1[nH]c3c([nH]c12)c(Cl)cc1c(=O)c2ccccc2c(=O)c13 | -9.87% (inactive) | –
N#CSCc1ccccc1 | -2.3% (inactive) | –
ClC1=C(Cl)[C@]2(Cl)[C@H]3[C@H]([C@@H]4C=C[C@H]3C4)[C@@]1(Cl)C2(Cl)Cl | – | inactive
O=C(N[C@@H]1N=C(c2ccccc2F)c2cccc3c2N(CC3)C1=O)c1cc2ccccc2[nH]1 | -8.49% [at 35.3 µM] (inactive) | –
CN(C)C(=S)SSC(=S)N(C)C | – | inactive
